Pol beta inh – blocks human DNA polymerase beta activity; P06746; Pol beta primer extension/strand displacement, fluorescence kinetic; Potency, µM (titrated, usually from 114 µM), actives largely listed as inhibitors; 340,000 tested, 1.3% active
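Homogeneous kinetic assay of primer extension and strand displacement by 10 nM Pol beta, preincubated 15 min at room temperature with compound before 50 nM substrate (final) was added. Read at 0 and 10 min; four-parameter Hill fit.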
Pol eta inh – inhibitors of human DNA polymerase eta. Q9Y253. recombinant Pol eta, fluorescent DNA replication assay. Potency, µM (doses to about 114 µM), actives largely listed as inhibitors. 390,000 tested, 1.2% active. AID 588591
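Fluorescent replication assay: 50 nM final substrate added after a 15 min room-temperature compound preincubation with 10 nM enzyme. Signal taken at 0 min and again at 10 min.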
Pol iota inh – DNA polymerase iota (human) inhibition. Pol iota fluorescent replication assay, 10 min. Potency, µM (titrated, usually from 115 µM), hits mostly inhibitors. 390,000 tested, 1% active
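Pol iota at 10 nM preincubated 15 min with compounds at room temperature; reaction started with fluorescent substrate, 50 nM final. Fluorescence read kinetically at 0 and 10 min; buffer-only wells as negative control.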
12-LOX inh – inhibitors of human 12S-lipoxygenase ALOX12. purified 12hLO, xylenol orange hydroperoxide absorbance. Potency, µM (doses to about 108 µM), hits mostly inhibitors. 580,000 tested, 1.1% active
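Hydroperoxide product was detected by ferrous iron/xylenol orange as the 573 to 405 nm absorbance ratio. Arachidonic acid at 40 uM (final) was turned over for 30 min at room temperature by 150 nM human 12hLO, pH 7.0 Hepes buffer, after 15 min compound preincubation.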
PI5P4Ka inh – blocks human PI5P4K alpha kinase activity. PI5P4Kalpha enzyme, ADP-Glo luminescence, 60 min; stronger effect = lower value. max response, %. 330,000 tested, 1.2% active. AID 652105; active means max response of -50% or lower; inconclusive means between -30% and -50%; inactive means -30% or higher; further: value at the top dose of about 77 µM
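Enzyme plus substrate dispensed, test compounds pinned in, then ATP (5 microM final) added. After 60 min at RT, ADP-Glo reagent 1 for 45 min and reagent 2 for 30 min preceded luminescence imaging.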
POLK inh – blocks human DNA polymerase kappa activity | purified Pol kappa, fluorescent DNA synthesis assay, 10 min | 400,000 tested, 0.53% active | Q9UBT6 | Potency, µM (highest dose often 107 µM), usual class: inhibitors
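First, compounds were pin-transferred onto 10 nM Pol kappa. After 15 min at room temperature, substrate was added to 50 nM final. Fluorescence was then measured kinetically at 0 and 10 min.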
Each line names hits and unclear results; the compound was inactive in the other large screens. Sampled rows, rich in hits. Any-hit rate of the full collection: about 2.9%. Unless noted, the call rests on the fitted dose curve; in most records, active means well fitted inhibition curve with a large enough effect; inconclusive means small, poorly fitted or top-dose-only effect, or another doubt; inactive means no such curve, though single readings can be large or run the other way.

Fc1ccccc1CN1CCOC[C@H]1c1ncc(-c2cccc(Cl)c2)[nH]1	none (no result: Pol beta inh, Pol eta inh, Pol iota inh, PI5P4Ka inh, POLK inh)
Cc1ccc(Nc2nc(-c3c(C)nc4ccccn34)cs2)cc1	12-LOX inh inconclusive
COc1ccc(C(=O)NC(=S)NNC(=O)c2ccccc2C)cc1	12-LOX inh 45µM (no result: Pol beta inh)
O=C(CSc1nccc(=O)[nH]1)N1c2ccccc2CCc2ccccc21	Pol iota inh 70.8µM (no result: PI5P4Ka inh)
Cc1ccc(-c2csc(-c3nc(-c4ccccc4)cs3)n2)c(C)c1	none (no result: Pol beta inh, Pol eta inh, Pol iota inh, PI5P4Ka inh, POLK inh)
CC(CCN1CCC(CN2C(=O)C(=O)NC[C@@H]2Cc2ccccc2)CC1)c1ccccc1 (some centres not stated)	12-LOX inh 39.8µM (no result: Pol beta inh)
Cc1ccc(OCC(=O)N2CCOc3ccc(CN4CCc5ccccc5C4)cc3C2)cc1	none (no result: Pol beta inh, Pol eta inh, Pol iota inh, PI5P4Ka inh, POLK inh)
O=C(N/N=C/c1ccccc1[N+](=O)[O-])NC1CCCCC1	none (no result: Pol beta inh, Pol eta inh, Pol iota inh, PI5P4Ka inh, POLK inh)
Cc1cc(C)c(/C=N/Nc2cc(C(F)(F)F)ccc2Cl)c(C)c1	12-LOX inh 13µM (no result: Pol beta inh, Pol eta inh, Pol iota inh, PI5P4Ka inh, POLK inh)
CCOc1cccc2cc(-c3nnc(NCc4ccc5c(c4)OCO5)s3)c(=O)oc12	Pol beta inh inconclusive, Pol eta inh 4µM
CN(Cc1ccccc1)C(=O)c1cccc2c1CCN2C(=O)Nc1ccccc1	none (no result: Pol beta inh, Pol eta inh, Pol iota inh, PI5P4Ka inh, POLK inh)
CCOC(=O)c1sc(NC(=O)CSc2n[nH]c(-c3ccccc3)n2)c(C#N)c1C	Pol eta inh inconclusive, 12-LOX inh inconclusive, PI5P4Ka inh -55
N#C/C(=C/c1ccc(OC(=O)c2ccc(Br)s2)cc1)c1nc2ccccc2[nH]1	none (no result: Pol beta inh)
COC(=O)CCC(=O)OC1(C)C(=O)C=C2C=C(c3ccsc3)OC=C2C1=O (configuration not stated)	Pol eta inh 5µM, Pol iota inh 14µM, PI5P4Ka inh -98, POLK inh 20µM (no result: Pol beta inh, 12-LOX inh)
O=[N+]([O-])c1cc(-c2ccc(C(=S)N3CCOCC3)o2)ccc1Cl	12-LOX inh 12.6µM
O=C(CCc1ccc(O)cc1)c1c(O)cc(O)cc1O[C@@H]1O[C@H](CO)[C@H](O)[C@H](O)[C@H]1O	none (no result: Pol beta inh, Pol eta inh, Pol iota inh, PI5P4Ka inh, POLK inh)
CCn1c(SCC(=O)Nc2sc3c(c2C#N)CCCC3)nnc1-c1ccco1	none
NC(=O)Cc1ccc2c(c1)OCCCO2	none (no result: Pol beta inh, Pol eta inh, Pol iota inh, PI5P4Ka inh, POLK inh)
CCc1cccc2c(C(=O)C(F)(F)F)cn(CCOc3ccccc3F)c12	none (no result: Pol beta inh, Pol eta inh, Pol iota inh, PI5P4Ka inh, POLK inh)
S=C(NCC1CCCCC1)Nc1ccc(Oc2ccccc2)cc1	12-LOX inh 39.8µM
O=C(CCCOc1ccccc1)Nc1nnc(C2CCCO2)s1 (configuration not stated)	Pol beta inh 32µM, Pol eta inh inconclusive, Pol iota inh inconclusive, PI5P4Ka inh inconclusive, POLK inh inconclusive
Clc1ccccc1N1CCN(Cc2ccco2)CC1	none
Cc1ccccc1Cc1c(C)nc2nc(SCC(=O)NCc3ccco3)nn2c1C	none
Cn1c(=O)n(CC(=O)N2CCCCCC2)c(=O)c2cc(S(=O)(=O)N3CCCCC3)ccc21	none (no result: Pol beta inh, Pol eta inh, Pol iota inh, PI5P4Ka inh, POLK inh)
COc1ccccc1OCCC(=O)NC12CC3CC(CC(C3)C1)C2	none (no result: Pol beta inh, Pol eta inh, Pol iota inh, PI5P4Ka inh, POLK inh)
COc1cc2c(cc1OC)-c1c(c(C(=O)NCc3ccncc3)nn1-c1ccc(Cl)cc1)C2	none (no result: Pol beta inh, Pol eta inh, Pol iota inh, PI5P4Ka inh, POLK inh)
COc1cc(/C=C2/C=Cc3ccccc32)ccc1N(C)C	Pol iota inh 71µM, POLK inh inconclusive (no result: Pol beta inh, Pol eta inh, 12-LOX inh, PI5P4Ka inh)
CCc1c(C)nc2cc(-c3ccc(Cl)cc3)[nH]n2c1=O	12-LOX inh inconclusive
CCNC(=O)CSc1cc(C)c2ccccc2n1	none (no result: Pol beta inh, Pol eta inh, Pol iota inh, PI5P4Ka inh, POLK inh)
ClN=C1C=CC=CC1=NCl	PI5P4Ka inh -77 (no result: Pol beta inh, Pol eta inh, Pol iota inh, 12-LOX inh, POLK inh)
O=C(Cc1cccc(C(F)(F)F)c1)Nc1ccccc1	none
Cc1onc(-c2ccccc2Cl)c1C(=O)Nc1cccc(C(=O)NC(C)(C)C)c1	none (no result: Pol beta inh, Pol eta inh, Pol iota inh, PI5P4Ka inh, POLK inh)
COc1cccc(NC(=S)NCCC(c2ccccc2)c2ccccc2)c1	12-LOX inh inconclusive
Cc1c(Cl)cccc1NC(=S)NCCC(c1ccccc1)c1ccccc1	12-LOX inh 25.1µM
Fc1ccc(NC(=S)Nc2cc(-c3ccccc3)[nH]n2)cc1Cl	12-LOX inh 28.2µM
Cc1cccc(N=C2NC(=O)/C(=C/c3cccn3C)S2)c1C	Pol iota inh inconclusive, PI5P4Ka inh -72
CC1C(=O)NN=C1C(=O)N/N=C\c1ccc(O)cc1O (configuration not stated)	PI5P4Ka inh -60
COC(=O)c1ccn(CC(=O)NC2CCCCC2)n1	Pol beta inh 40µM, Pol eta inh inconclusive
N#Cc1ccc(CNc2ccccc2C(N)=O)cc1	none (no result: Pol beta inh, Pol eta inh, Pol iota inh, PI5P4Ka inh, POLK inh)

High-throughput results deposited in PubChem BioAssay by National Center for Advancing Translational Sciences (NCATS).
